Experimental data as given in PubChem BioAssay.
Active and inactive are the calls of the source. Unless noted, the rule behind the calls is not given here.

Legend:
[1] = HepG2 liver cancer cell viability effects, profiling panel, resazurin fluorescence, 24 h, PK04 Diversity Set (AID 1172); conditions: higher = more signal
[2] = basal S. cerevisiae growth modulation, no modifier, primary screen, OD600, strain BY4716, 24 h, basal condition (AID 1173); conditions: OD600, 24 h, higher = more signal, called active from +8 up or from −8 down
[3] = MM1S myeloma cell viability, profiling panel, resazurin fluorescence, basal, 24 h, PK04 Diversity Set (AID 1174); conditions: higher = more signal, called active from +8 up or from −8 down;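 note: MM1S multiple myeloma cell line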
[4] = target: Dihydroorotate dehydrogenase (quinone), mitochondrial (Plasmodium falciparum (isolate 3D7)) (UniProt Q08210); assay: PfDHODH enzyme inhibitors, primary screen, biochemical, C-terminal His tag, absorbance 600 nm (AID 1175); conditions: DCIP absorbance 600 nm, higher = more signal, called active from +8 up or from −8 down;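 note: recombinant parasite enzyme with a five histidine tag at its C terminus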
[5] = P. aeruginosa biofilm formation inhibitors, primary screen, strain PAO1, LB-PBS medium, absorbance 600 nm (AID 1176); conditions: P. aeruginosa PAO1 growth/biofilm, A600, 12 h; higher = more signal
[6] = S. cerevisiae RM11-1a growth modifiers, primary screen, strain RM11-1a, OD600, basal, 24 h (AID 1177); conditions: OD600, 24 h, higher = more signal, called active from +8 up or from −8 down;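 note: cultures grown under basal conditions with no added stressor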
[7] = E. coli acrAB mutant growth effects, primary screen, E. coli filamentation inducers, strain DRC39, OD650, 24 h (AID 1178); conditions: higher = more signal, called active from +8 up or from −8 down;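 note: growth measured as culture turbidity by optical density at 650 nm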
[8] = E. coli acrAB mutant growth effects, primary screen, E. coli filamentation inducers, strain DRC39, OD650, 48 h (AID 1179);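 note: screen aims at cell division blockers that make cells filament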; conditions: E. coli DRC39 delta-acrAB growth, higher = more signal, called active from +8 up or from −8 down
[9] = RPMI8226 myeloma cell viability, profiling panel, resazurin fluorescence, basal, 24 h, PK04 Diversity Set (AID 1180); conditions: higher = more signal;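 note: RPMI8826 multiple myeloma cell line at 5000 cells per well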
[10] = target: E3 ubiquitin-protein ligase XIAP (Homo sapiens) (UniProt P98170); assay: XIAP binders, primary screen, biophysical, small-molecule microarray, fluorescence 635 nm (AID 1181); conditions: small-molecule microarray binding, higher = more signal;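 note: score merges 667 nm emission and signal to noise over triplicate slides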
[11] = tested on: XIP peptide (Xip251-270) binding; assay: small-molecule binders of XIP peptide, primary screen, biochemical, small-molecule microarray, fluorescence 635/667 nm, 0.1 µg/mL protein (AID 1182); conditions: fluorescent protein binding, 635 nm, higher = more signal, called active from +8 up or from −8 down
XIP peptide (Xip251-270) = assay: small-molecule binders of XIP peptide, primary screen, biochemical, small-molecule microarray, fluorescence 635/667 nm, 0.5 µg/mL protein (AID 1183); conditions: small-molecule microarray binding, fluorescence 635 nm; higher = more signal
[12] = Plasmodium falciparum growth inhibition, primary screen, strain 3D7, DAPI fluorescence, 100 nL (AID 1184);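 note: parasites grown inside human red blood cells in medium with human serum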; conditions: P. falciparum 3D7 growth, 3 d, higher = more signal
[13] = target: Homeobox protein Hox-A13 (Mus musculus) (UniProt Q62424); assay: inhibitors of HoxA13-DNA binding, primary screen, biochemical, fluorescence polarization, labeled oligonucleotide (AID 1185); conditions: 15 min, higher = more signal, called active from +8 up or from −8 down
[14] = inhibitors of hydroxyurea-induced Chk1 phosphorylation, primary screen, imaging, HeLa, phospho-Chk1 antibody, percent positive cells (AID 1186); conditions: hydroxyurea-induced phospho-Chk1 immunofluorescence imaging, higher = more signal
[15] = inhibitors of hydroxyurea-induced Chk1 phosphorylation, primary screen, imaging, HeLa, phospho-Chk1 nuclear intensity (AID 1187); conditions: hydroxyurea-induced phospho-Chk1 immunofluorescence imaging, higher = more signal

Dihydroorotate dehydrogenase (quinone), mitochondrial (Plasmodium falciparum (isolate 3D7)), sequence (Q08210 whole entry, looked up): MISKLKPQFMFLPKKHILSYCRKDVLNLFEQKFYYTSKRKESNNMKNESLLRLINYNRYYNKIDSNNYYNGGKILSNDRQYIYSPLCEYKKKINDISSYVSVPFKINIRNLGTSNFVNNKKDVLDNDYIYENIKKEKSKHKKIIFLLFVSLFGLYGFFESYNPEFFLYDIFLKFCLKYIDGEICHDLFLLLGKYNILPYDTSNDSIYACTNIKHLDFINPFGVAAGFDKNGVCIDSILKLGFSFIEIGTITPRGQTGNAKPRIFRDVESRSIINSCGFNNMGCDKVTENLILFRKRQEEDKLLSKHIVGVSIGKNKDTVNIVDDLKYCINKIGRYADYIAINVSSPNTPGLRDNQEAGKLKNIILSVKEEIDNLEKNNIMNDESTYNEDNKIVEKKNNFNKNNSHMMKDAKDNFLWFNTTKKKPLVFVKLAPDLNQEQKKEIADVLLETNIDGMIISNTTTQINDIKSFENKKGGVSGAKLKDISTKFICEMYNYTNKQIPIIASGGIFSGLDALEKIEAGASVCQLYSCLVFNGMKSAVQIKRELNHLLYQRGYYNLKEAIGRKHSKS
E3 ubiquitin-protein ligase XIAP (Homo sapiens), sequence (P98170 whole entry, looked up): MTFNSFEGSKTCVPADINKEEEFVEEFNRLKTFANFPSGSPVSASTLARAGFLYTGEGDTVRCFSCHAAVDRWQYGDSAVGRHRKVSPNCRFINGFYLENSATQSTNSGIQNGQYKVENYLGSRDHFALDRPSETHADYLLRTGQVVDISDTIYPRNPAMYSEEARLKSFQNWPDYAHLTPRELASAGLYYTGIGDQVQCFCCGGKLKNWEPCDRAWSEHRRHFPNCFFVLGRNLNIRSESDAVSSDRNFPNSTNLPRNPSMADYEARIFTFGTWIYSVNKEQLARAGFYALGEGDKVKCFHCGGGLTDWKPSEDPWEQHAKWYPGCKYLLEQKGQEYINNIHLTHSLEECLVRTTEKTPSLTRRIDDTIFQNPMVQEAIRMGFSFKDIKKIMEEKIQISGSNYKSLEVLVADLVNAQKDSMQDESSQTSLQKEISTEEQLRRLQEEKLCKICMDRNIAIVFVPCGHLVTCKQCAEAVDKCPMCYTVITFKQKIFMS
Homeobox protein Hox-A13 (Mus musculus), sequence (Q62424 whole entry, looked up): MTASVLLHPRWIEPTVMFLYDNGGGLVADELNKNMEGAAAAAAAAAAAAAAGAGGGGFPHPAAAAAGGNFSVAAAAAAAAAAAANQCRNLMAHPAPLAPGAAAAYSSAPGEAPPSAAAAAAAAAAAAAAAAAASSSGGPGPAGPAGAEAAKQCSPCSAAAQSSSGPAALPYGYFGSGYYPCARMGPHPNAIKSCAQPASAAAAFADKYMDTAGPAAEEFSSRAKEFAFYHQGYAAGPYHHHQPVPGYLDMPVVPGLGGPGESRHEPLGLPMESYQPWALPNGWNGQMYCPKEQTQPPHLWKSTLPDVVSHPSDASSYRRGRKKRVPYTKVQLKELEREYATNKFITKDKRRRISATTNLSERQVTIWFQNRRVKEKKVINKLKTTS

SMILES	z-score [1]	z-score [2]	z-score [3]	composite z-score [4]	z-score [5]	z-score [6]	z-score [7]	z-score [8]	z-score [9]	composite z-score [10]	composite z-score [11]	composite z-score (XIP peptide (Xip251-270))	z-score [12]	z-score [13]	z-score [14]	z-score [15]
COc1cc2c(cc1OC)CN(C(=O)[C@H]1[C@@H]3C(=O)O[C@@H](c4ccccc4)[C@@H](c4ccccc4)N3[C@@H](c3ccc(O)cc3)[C@]13C(=O)Nc1ccc(C#CC4=CCCCC4)cc13)CC2	-0.436	-1.16 (inactive)	-0.16 (inactive)	-1.05 (inactive)	1.08 (inactive)	0.449 (inactive)	-0.222 (inactive)	-0.273 (inactive)	0.916	-0.359	0.546 (inactive)	0.795	-2.08	1.4 (inactive)	0.138 (inactive)	0.352 (inactive)
C=C(CCCC)/C(=C/C[C@@H](OC(C)=O)c1ccccc1OCCO)c1cnc2ccccc2c1	-1.25	-1.66 (inactive)	-0.614 (inactive)	-7.22 (inactive)	0.191 (inactive)	0.862 (inactive)	-0.765 (inactive)	-0.587 (inactive)	-0.52	-0.198	-0.475 (inactive)	0.234	-3.01	-5.06 (inactive)	1.11 (inactive)	0.212 (inactive)
[N-]=[N+]=NCc1ccccc1C[C@]1(C(=O)NCC(O)CO)N=C(c2ccc(OCCCO)cc2)O[C@H]1c1ccccc1 (stereo not given in full)	-0.237	-1.16 (inactive)	-0.525 (inactive)	0.105 (inactive)	0.826 (inactive)	0.125 (inactive)	-0.376 (inactive)	-0.193 (inactive)	-0.977	0.035	0.417 (inactive)	-0.148	-0.836	-6.51 (inactive)	0.112 (inactive)	0.377 (inactive)
C=CCOC(=O)[C@H]1[C@@H]2C(=O)O[C@@H](c3ccccc3)[C@@H](c3ccccc3)N2[C@@H](c2ccc(OCCOC(=O)[C@H]3C[C@H]4C(=O)N5CCC[C@H]5C(=O)N4[C@H]3c3ccc(O)cc3)cc2)[C@]12C(=O)Nc1ccccc12	0.697	1.66 (inactive)	0.744 (inactive)	-0.391 (inactive)	3.67 (inactive)	1.84 (inactive)	-0.0749 (inactive)	-0.13 (inactive)	0.435	0.201	0.0734 (inactive)	0.803	-1.62	1.42 (inactive)	-0.398 (inactive)	0.207 (inactive)
C#CCNC(=O)[C@H](Cc1ccccc1)NC(=O)CCC(=O)O	-0.487	-0.734 (inactive)	-0.135 (inactive)	0.139 (inactive)	0.927 (inactive)	-0.051 (inactive)	-0.306 (inactive)	-0.125 (inactive)	-1.28	-0.239	0.234 (inactive)	-1.75	-0.213	-0.118 (inactive)	-0.482 (inactive)	-0.815 (inactive)
CN(C)CCCNC(=O)[C@@]1(C)c2ccccc2C(=O)N(Cc2cc(F)cc(C(F)(F)F)c2)[C@H]1c1ccc(CO)cc1	0.101	-0.84 (inactive)	0.079 (inactive)	-0.478 (inactive)	0.264 (inactive)	-1.11 (inactive)	0.706 (inactive)	-0.175 (inactive)	-0.406	-0.0079	-0.55 (inactive)	-0.114	-0.809	-2.15 (inactive)	0.0595 (inactive)	0.121 (inactive)
Cc1ccc(S[C@]2(C(=O)NC3CC3)CC(=O)N(C3Cc4ccccc4C3)[C@@H]2c2ccc(CO)cc2)cc1	-0.122	-0.612 (inactive)	0.0142 (inactive)	-1.85 (inactive)	0.472 (inactive)	-1.52 (inactive)	0.851 (inactive)	1.26 (inactive)	0.0919	-0.162	0.136 (inactive)	0.876	-0.275	-2.74 (inactive)	-0.671 (inactive)	-0.716 (inactive)
COc1ccc([Si](C)(C)[C@H]2[C@H](CCn3cc([C@H](O)c4ccccc4)nn3)O[C@@]3(C(=O)N(Cc4cccc(N5CCOC5=O)c4)c4ccccc43)[C@@H]2C)cc1	-0.332	0.548 (inactive)	-1.59 (inactive)	-0.351 (inactive)	1.43 (inactive)	1.18 (inactive)	0.196 (inactive)	0.0133 (inactive)	-0.754	-0.117	-0.44 (inactive)	0.548	-1.54	-3.83 (inactive)	-0.056 (inactive)	0.324 (inactive)
O=C1C2C=CC(C(O)C(c3ccccc3)c3ccccc3)N(n3cnnc3)C2C(=O)N1Cc1ccccc1 (stereo not given)	0.264	-1.94 (inactive)	-1.15 (inactive)	-0.436 (inactive)	0.285 (inactive)	-0.255 (inactive)	-0.514 (inactive)	-0.305 (inactive)	-1.11	0.223	0.23 (inactive)	0.664	-0.528	-3.79 (inactive)	0.414 (inactive)	-0.402 (inactive)
C=CCNC(=O)[C@H]1[C@@H]2C(=O)O[C@@H](c3ccccc3)[C@@H](c3ccccc3)N2[C@@H](c2ccccc2OCCO)[C@]12C(=O)Nc1ccc(C#CC3=CCCCC3)cc12	-2.93	1.97 (inactive)	-8.87 (active)	0.266 (inactive)	1.89 (inactive)	3.11 (inactive)	-0.639 (inactive)	-0.0547 (inactive)	-7.09	0.112	-0.274 (inactive)	0.769	-2.06	2.46 (inactive)	-0.333 (inactive)	-0.739 (inactive)
